log2 fold change data for 17 targets are collected here from the supplement of paper PMC10849652.

Experiment in all cases: log2 fold change, soluble protein after heating vs DMSO (PISA); higher = thermal stabilisation; K562 lysate, 10 uM; active = over 0.2 and 3.5 SD of the protein, either way, in both replicates (recomputed)
Compound in experiment [1]: NCC(=O)Nc1ccc(-n2nc(C(F)(F)F)cc2-c2ccc3c(ccc4ccccc43)c2)cc1
In outline:
(§1)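 To prepare the extract, K562 pellets were dounce-homogenised in PBS pH 7.4 with 1 mM MgCl2, giving crude material at 1 mg/mL protein. This was treated with 10 μM compound for 30 min, then heated in aliquots for 3 min over 48°C-58°C before pooling and addition of NP-40 to 0.5% at 4°C. Centrifugation at 21,000xg for 90 min left soluble protein in the supernatant, which TMTpro 16plex LC-MS/MS quantified with equalised channel sums. Results are log-two fold changes in thermal stability compared with solvent controls, from duplicates.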

Compound in another experiment: O=C(CCCCCCC(=O)Nc1ccccc1)NO [vorinostat]
The essentials:
as §1

Compound in the next experiment: O=C(O)c1ccc2c(c1)nc(Nc1cccc(Cl)c1)c1ccncc12 [silmitasertib]
The essentials:
as §1

Compound in experiment [2]: O=C1NC(=O)C(c2cnc3ccccn23)=C1c1cn2c3c(cc(F)cc13)CN(C(=O)N1CCCCC1)CC2
In outline:
as §1

Compound in a further experiment: c1cn2cc(-c3ccc4cn[nH]c4c3)nc(Nc3ccc(N4CCOCC4)cc3)c2n1 [entospletinib]
In outline: as §1

The full data set covers some 8,800 targets. This sample favours those with a hit. About 0.5% of all pairs of compound and target were hits. Unmarked numbers belong to inactive results.

Sequence of UniProt Q9BVS4 (Q9BVS4 whole entry, looked up): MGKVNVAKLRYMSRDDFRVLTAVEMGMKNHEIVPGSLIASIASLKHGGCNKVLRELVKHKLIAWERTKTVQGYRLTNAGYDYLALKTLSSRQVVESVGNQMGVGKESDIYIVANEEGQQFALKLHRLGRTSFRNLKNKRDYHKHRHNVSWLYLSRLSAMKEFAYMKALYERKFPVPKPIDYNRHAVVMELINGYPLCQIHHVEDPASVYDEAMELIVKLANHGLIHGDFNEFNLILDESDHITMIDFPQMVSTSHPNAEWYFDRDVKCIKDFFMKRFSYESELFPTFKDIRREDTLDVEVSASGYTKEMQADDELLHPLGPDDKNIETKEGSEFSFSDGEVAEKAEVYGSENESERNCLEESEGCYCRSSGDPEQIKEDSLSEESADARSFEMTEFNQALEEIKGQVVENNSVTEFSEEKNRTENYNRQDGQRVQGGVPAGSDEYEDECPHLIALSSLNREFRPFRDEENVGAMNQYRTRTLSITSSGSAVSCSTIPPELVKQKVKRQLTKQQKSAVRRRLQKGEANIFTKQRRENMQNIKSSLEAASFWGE
Sequence of UniProt P40937 (P40937 whole entry, looked up): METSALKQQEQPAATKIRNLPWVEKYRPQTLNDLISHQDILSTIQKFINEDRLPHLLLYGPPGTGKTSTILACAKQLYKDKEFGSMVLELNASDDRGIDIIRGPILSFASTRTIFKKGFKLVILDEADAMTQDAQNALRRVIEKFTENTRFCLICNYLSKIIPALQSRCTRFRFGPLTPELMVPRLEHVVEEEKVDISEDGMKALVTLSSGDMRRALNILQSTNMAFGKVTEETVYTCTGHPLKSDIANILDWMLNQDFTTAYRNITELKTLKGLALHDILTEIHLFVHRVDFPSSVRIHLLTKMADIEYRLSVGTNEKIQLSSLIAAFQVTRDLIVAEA
Sequence of UniProt O94855 (O94855 whole entry, looked up): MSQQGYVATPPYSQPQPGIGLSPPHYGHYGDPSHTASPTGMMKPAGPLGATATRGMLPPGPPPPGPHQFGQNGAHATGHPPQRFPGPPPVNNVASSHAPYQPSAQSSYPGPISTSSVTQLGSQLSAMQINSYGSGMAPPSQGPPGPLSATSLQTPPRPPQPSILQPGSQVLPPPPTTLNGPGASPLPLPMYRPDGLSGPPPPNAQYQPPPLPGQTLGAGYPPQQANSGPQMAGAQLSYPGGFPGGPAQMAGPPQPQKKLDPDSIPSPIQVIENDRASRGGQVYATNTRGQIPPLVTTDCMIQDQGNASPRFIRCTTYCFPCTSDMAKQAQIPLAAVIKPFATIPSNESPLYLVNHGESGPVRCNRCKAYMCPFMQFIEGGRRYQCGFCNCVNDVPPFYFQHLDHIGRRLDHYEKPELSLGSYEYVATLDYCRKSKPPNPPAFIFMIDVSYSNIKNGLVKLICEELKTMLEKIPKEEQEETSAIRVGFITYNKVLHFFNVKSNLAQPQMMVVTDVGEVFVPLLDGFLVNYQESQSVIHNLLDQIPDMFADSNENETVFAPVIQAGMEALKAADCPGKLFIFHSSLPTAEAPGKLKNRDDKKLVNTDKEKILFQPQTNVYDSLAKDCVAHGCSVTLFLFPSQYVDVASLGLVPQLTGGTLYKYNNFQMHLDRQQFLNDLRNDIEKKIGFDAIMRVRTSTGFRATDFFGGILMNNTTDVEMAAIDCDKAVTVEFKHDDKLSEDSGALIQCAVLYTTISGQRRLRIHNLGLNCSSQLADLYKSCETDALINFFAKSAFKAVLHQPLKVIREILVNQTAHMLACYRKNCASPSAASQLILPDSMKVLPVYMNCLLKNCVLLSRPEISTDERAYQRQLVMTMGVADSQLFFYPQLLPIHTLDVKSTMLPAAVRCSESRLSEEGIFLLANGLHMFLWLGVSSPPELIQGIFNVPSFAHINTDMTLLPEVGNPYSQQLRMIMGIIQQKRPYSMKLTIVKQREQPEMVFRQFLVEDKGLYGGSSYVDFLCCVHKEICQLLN
Sequence of UniProt Q9H7N4 (Q9H7N4 whole entry, looked up): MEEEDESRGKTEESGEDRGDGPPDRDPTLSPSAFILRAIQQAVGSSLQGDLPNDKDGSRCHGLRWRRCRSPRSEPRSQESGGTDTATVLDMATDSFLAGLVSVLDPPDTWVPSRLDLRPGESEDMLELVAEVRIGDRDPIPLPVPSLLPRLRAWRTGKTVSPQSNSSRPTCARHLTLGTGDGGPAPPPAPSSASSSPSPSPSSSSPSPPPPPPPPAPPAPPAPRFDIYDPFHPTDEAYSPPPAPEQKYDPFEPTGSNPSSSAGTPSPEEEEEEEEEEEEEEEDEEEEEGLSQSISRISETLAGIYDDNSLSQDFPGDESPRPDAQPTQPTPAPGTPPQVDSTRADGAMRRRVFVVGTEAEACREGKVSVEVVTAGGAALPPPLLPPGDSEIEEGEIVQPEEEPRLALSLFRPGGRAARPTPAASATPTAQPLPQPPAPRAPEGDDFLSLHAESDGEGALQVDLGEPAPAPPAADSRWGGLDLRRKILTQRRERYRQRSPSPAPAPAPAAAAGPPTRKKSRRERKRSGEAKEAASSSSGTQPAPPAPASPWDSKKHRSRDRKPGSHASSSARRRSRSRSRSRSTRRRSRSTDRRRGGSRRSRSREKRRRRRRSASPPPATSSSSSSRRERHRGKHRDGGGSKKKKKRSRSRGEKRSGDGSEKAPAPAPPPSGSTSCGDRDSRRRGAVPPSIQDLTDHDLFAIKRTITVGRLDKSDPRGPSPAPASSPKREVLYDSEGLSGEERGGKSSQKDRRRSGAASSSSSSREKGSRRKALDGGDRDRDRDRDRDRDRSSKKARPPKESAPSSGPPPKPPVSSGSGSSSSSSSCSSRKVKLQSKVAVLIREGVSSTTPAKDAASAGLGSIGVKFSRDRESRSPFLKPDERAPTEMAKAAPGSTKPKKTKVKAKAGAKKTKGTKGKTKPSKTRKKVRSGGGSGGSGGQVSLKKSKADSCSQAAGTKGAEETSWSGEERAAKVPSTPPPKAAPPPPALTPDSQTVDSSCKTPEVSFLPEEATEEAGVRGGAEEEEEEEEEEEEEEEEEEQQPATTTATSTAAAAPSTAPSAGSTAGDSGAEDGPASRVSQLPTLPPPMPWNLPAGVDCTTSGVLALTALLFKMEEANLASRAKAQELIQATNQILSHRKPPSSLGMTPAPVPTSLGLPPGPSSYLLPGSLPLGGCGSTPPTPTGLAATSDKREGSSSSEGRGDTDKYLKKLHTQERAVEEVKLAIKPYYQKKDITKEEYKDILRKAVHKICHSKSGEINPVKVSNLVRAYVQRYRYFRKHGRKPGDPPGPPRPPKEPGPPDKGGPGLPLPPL
Sequence of UniProt Q96HR9 (Q96HR9 whole entry, looked up): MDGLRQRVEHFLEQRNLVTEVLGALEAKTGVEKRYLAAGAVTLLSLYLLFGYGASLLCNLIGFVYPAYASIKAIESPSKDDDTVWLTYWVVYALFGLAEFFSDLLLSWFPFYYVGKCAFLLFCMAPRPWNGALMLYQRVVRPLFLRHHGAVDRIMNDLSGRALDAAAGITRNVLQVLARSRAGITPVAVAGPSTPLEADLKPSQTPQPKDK
Sequence of UniProt Q99643 (Q99643 whole entry, looked up): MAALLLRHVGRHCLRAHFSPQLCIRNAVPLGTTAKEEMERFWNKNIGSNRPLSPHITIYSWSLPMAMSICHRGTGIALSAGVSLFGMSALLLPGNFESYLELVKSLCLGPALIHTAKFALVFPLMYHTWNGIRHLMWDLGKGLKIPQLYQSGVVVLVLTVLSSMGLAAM
Sequence of UniProt O75880 (O75880 whole entry, looked up): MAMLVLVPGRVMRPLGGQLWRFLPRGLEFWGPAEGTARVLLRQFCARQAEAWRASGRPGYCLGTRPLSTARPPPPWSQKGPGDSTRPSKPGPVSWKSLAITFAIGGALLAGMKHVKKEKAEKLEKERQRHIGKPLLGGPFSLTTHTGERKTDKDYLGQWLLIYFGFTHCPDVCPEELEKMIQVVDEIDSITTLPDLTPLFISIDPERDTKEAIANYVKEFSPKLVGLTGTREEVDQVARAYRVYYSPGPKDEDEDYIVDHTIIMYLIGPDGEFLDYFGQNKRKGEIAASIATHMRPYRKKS
Sequence of UniProt Q53S08 (Q53S08 whole entry, looked up): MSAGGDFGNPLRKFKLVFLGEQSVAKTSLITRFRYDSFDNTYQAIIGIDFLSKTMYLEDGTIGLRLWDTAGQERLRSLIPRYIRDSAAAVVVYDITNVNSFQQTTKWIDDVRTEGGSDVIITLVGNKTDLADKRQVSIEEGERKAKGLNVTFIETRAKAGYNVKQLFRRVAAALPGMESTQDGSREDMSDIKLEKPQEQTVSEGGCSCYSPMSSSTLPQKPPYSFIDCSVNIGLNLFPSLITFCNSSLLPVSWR
Sequence of UniProt Q00765 (Q00765 whole entry, looked up): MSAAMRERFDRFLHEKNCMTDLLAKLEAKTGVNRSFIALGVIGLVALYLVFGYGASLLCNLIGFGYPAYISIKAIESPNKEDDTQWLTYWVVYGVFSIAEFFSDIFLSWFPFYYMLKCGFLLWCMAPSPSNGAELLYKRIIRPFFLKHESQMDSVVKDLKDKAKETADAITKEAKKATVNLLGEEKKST

For RPL8 (UniProt P62917), the log2 fold change in experiment [1] was -0.041; in the experiment with vorinostat, 0.12; with silmitasertib it was 0; in experiment [2], 0.089; in the experiment with entospletinib, -0.006.
For RFC5 (UniProt P40937) the same measures were 0.019, -0.492 (active), 0.031, 0.019 and 0.014.
Taken in the same sequence, the figures for SCAF1 (UniProt Q9H7N4) were -0.172, -0.076, 0.042, -0.04 and 0.025.
Taken in the same sequence, the figures for RCOR3 isoform 3 (UniProt Q9P2K3) were -0.044, -0.206, -0.002, -0.01 and 0.034.
In the case of RPS6KA5 (UniProt O75582), the log2 fold change was -0.025 in experiment [1]; -0.189 in the experiment with vorinostat; 0.034 with silmitasertib; -0.303 in experiment [2]; -0.007 with entospletinib.
Taken in the same sequence, the figures for REEP6 (UniProt Q96HR9) were -0.031, 0.068, -0.083, -0.028 and -0.059.
SEC24D isoform 2 (UniProt O94855): the log2 fold change in experiment [1] was -0.017; with vorinostat it was -0.251 (active); in the experiment with silmitasertib, 0.037; in experiment [2], -0.013; with entospletinib, -0.003.
Take RPL31 (UniProt P62899): the log2 fold change in experiment [1] was 0.003; with vorinostat, 0.126; in the experiment with silmitasertib, 0.007; in experiment [2], 0.06; with entospletinib, 0.021.
Take SDHC (UniProt Q99643): the log2 fold change in experiment [1] is -0.046; with vorinostat, -0.196; with silmitasertib, 0.048; in experiment [2], -0.071; with entospletinib, 0.088.
Taken in the same sequence, the figures for REEP5 (UniProt Q00765) were -0.034, 0.001, -0.025, 0.02 and 0.015.
Regarding RAB6D (UniProt Q53S08), the log2 fold change was -0.012 in experiment [1]; 0.151 in the experiment with vorinostat; -0.02 with silmitasertib; -0.011 in experiment [2]; -0.01 with entospletinib.
For SCO1 (UniProt O75880) the same measures were 0.022, 0.149, -0.067, -0.052 and 0.
Taken in the same sequence, the figures for RIOK2 (UniProt Q9BVS4) were -0.022, -0.098, 0.096, 0.008 and 0.315.
For RPL27 (UniProt P61353) the same measures were 0.014, 0.129, 0.03, 0.013 and 0.009.
Regarding RINT1 (UniProt Q6NUQ1), the log2 fold change in experiment [1] was 0.078; with vorinostat it was -0.321 (active); with silmitasertib it was 0.038; in experiment [2], 0.034; with entospletinib, -0.089.
For QSER1, A0A3B3IRW6 the same measures were -0.013, -0.236 (active), 0.038, 0.033 and 0.002.
With SBF1 isoform 4 (UniProt O95248), the log2 fold change in experiment [1] is 0.013; in the experiment with vorinostat it was -0.377 (active); in the experiment with silmitasertib it was -0.046; in experiment [2], 0.056; in the experiment with entospletinib it was 0.005.
